Screening data as filed in PubChem.
GDH-TPI counter = GDH-TPI coupling enzyme inhibitors, primary screen, artefact control for M. tuberculosis FBA inhibitor project, biochemical, absorbance, full deck. inhibition, % at 4.8 µM. 360,000 compounds, 1.2% hits. GDH-TPI coupled enzyme counterscreen, NADH absorbance. AID 588335, 2011; in the data active means inhibition above about 30%;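 further: 0% = DMSO wells and 100% = wells lacking the enzyme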
Mtb bLac sens = beta-lactam sensitization of Mtb H37Rv, H37Rv. M. tuberculosis H37Rv growth with meropenem, percent inhibition. inhibition, % at 25 µM. 330,000 compounds, 0.27% hits. AID 434955, 2010; call rule not given here;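 further: growth measured after seven days incubation then overnight dye step; 0% = bacteria only wells and 100% = bacteria with antibiotic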
Rv3671c inh = Rv3671c serine protease inhibitors, primary screen, biochemical, fluorescence polarization, M. tuberculosis H37Rv. 320,000 compounds, 0.048% hits. inhibition, % at 5.96 µM. AID 2606, 2010. P9WHR9; in the data active means inhibition above about 38%;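 further: extracellular domain of Rv3671c used as enzyme; 0% = enzyme with DMSO and 100% = no enzyme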
Target sequence (P9WHR9 whole entry, looked up, the tested form may be a part): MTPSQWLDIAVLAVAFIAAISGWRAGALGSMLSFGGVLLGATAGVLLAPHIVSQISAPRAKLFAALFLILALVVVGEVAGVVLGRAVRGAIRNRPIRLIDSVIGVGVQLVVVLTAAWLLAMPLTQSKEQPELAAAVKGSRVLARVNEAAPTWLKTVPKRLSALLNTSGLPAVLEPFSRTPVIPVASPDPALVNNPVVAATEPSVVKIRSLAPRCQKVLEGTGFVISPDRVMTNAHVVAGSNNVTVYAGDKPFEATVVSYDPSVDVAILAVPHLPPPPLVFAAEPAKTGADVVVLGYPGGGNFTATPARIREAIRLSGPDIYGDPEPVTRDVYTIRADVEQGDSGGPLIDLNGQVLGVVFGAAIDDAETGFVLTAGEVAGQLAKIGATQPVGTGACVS
RecA intein inh = Mtb RecA intein splicing inhibitors, primary screen, biochemical, fluorescence, HTS | Protein RecA (Mycobacterium tuberculosis (strain ATCC 25618 / H37Rv)), P9WHJ3 | cell-free RecA intein splicing | inhibition, % (test concentration not listed) | 290,000 compounds, 0.75% hits | AID 2221, 2009; in the data active means inhibition above about 30%;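 further: 0% = vehicle wells and 100% = reference inhibitor control wells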
Mtb UGM inh = M. tuberculosis UGM enzyme inhibitors, primary screen, biochemical, fluorescence polarization, single point | UDP-galactopyranose mutase (Mycobacterium tuberculosis (strain ATCC 25618 / H37Rv)), … | purified UGM, fluorescence polarization probe displacement | inhibition, % at 10 µM | 320,000 compounds, 0.06% hits | AID 504406, 2011; in the data active means inhibition above about 10%, passing the limit was not always enough
Mtb FBA inh = Mtb FBA enzyme inhibitors, primary screen, biochemical, fluorescence, strain H37Rv; Fructose-bisphosphate aldolase (Mycobacterium tuberculosis (strain ATCC 25618 / H37Rv)), …; purified M. tuberculosis FBA, fluorescence read-out; inhibition, % at 1 µM; 360,000 compounds, 2.3% hits; AID 588726, 2011; in the data active means inhibition above about 27%;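 further: 0% = vehicle and 100% = reference inhibitor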
Numbers without * were called inactive. Shown are actives, neighbours in structure and some others; about 4% of the full set was active somewhere.

`C[C@H](CO)N1C[C@H](C)[C@H](CN(C)C(=O)Nc2cccc(Oc3ccccn3)c2)OCc2cnnn2CCCC1=O` gave GDH-TPI counter 4 and Mtb FBA inh 2.
CN(C)C(CNC(=O)c1cc2ccccc2o1)c1ccco1 (stereo not given) was read as GDH-TPI counter -6, Mtb bLac sens -7, Rv3671c inh 4, Mtb UGM inh 3 and Mtb FBA inh -2.
`CC1=CCC2C(=O)N(c3ccc(OC(=O)c4ccco4)cc3)C(=O)C2C1` (stereo not given) gave GDH-TPI counter 9, Mtb bLac sens -6, Rv3671c inh 4, RecA intein inh 15, Mtb UGM inh -1 and Mtb FBA inh 0.
`CN(C)/C=N/c1nc2ncc(-c3ccc(Cl)cc3)c(/N=C/N(C)C)n2n1` gave GDH-TPI counter 18, Mtb bLac sens 4, Rv3671c inh -4, Mtb UGM inh -1 and Mtb FBA inh 0.
Screening O=C(NCCN1CCOCC1)c1ccc2c(c1)N(Cc1ccccc1)CCS2 returned GDH-TPI counter 9, Mtb bLac sens -10, Rv3671c inh -13, RecA intein inh -10, Mtb UGM inh 0 and Mtb FBA inh 118*.
COCCn1c(-c2ccc(NC(C)=O)cc2)nc2c1c(=O)[nH]c(=O)n2CC(C)C was read as GDH-TPI counter 1, Mtb bLac sens 3, Rv3671c inh -4, RecA intein inh 3, Mtb UGM inh 1 and Mtb FBA inh 126*.
Cc1ccccc1-n1nc(C)c(N=O)c1N was read as GDH-TPI counter 5, Mtb bLac sens -4, Rv3671c inh 0, RecA intein inh -4, Mtb UGM inh -3 and Mtb FBA inh 113*.
For O=C(O)c1ccc(N/N=C/c2cc3ccccc3nc2Cl)cc1 the results were GDH-TPI counter 37*, Mtb bLac sens 5, Rv3671c inh 9, RecA intein inh -24, Mtb UGM inh -1 and Mtb FBA inh 3.
`CCc1ccc(S(=O)(=O)c2n[nH]n3c2nc(=O)c2ccccc23)cc1` gave GDH-TPI counter 4, Mtb bLac sens 8, Rv3671c inh -6, RecA intein inh -5, Mtb UGM inh 2 and Mtb FBA inh 25.
COc1cc(/C=C2/CC/C(=C/c3ccc(O)c(OC)c3)C2=O)ccc1O was read as GDH-TPI counter 39*, Mtb bLac sens 58, Rv3671c inh -31, RecA intein inh 2, Mtb UGM inh -1 and Mtb FBA inh -9.
COc1ccc(C2/C(=C(/O)c3ccc(C)cc3)C(=O)C(=O)N2C)cc1 (stereo not given) was read as GDH-TPI counter 32*, Mtb bLac sens 3, Rv3671c inh 1, RecA intein inh 1, Mtb UGM inh 4 and Mtb FBA inh -1.
CC1=N/C(=C\c2ccc([N+](=O)[O-])cc2)C(=O)N1c1ccc(F)cc1F was read as GDH-TPI counter 22, Mtb bLac sens 5, Rv3671c inh -5, RecA intein inh -2, Mtb UGM inh 0 and Mtb FBA inh -2.
COCCNc1oc(/C=C/c2ccccc2)nc1C#N was read as GDH-TPI counter 22, Mtb bLac sens -3, Rv3671c inh -3, RecA intein inh -54 and Mtb UGM inh 2.
For Cc1ccc(CN2CCSc3ccc(C(=O)N4CCOCC4)cc32)cc1 the results were GDH-TPI counter 19, Mtb bLac sens -6, Rv3671c inh -4, RecA intein inh 4, Mtb UGM inh 2 and Mtb FBA inh 17.
For N#Cc1c(N)nc2c(c1-c1ccc3c(c1)OCO3)CCc1ccccc1-2 the results were GDH-TPI counter 0, Mtb bLac sens 71, Rv3671c inh 2, RecA intein inh -3, Mtb UGM inh -1 and Mtb FBA inh 31*.
For Cc1nn(Cc2ccccc2)c(C)c1C(=O)N1CCN(S(=O)(=O)/C=C/c2ccccc2)CC1 the results were GDH-TPI counter 0, Mtb bLac sens 4, Rv3671c inh 8, Mtb UGM inh -3 and Mtb FBA inh 0.
